# Measured values published in PubChem BioAssay (Tox21).
# Inconclusive results are not listed. Entries that show only a call come without a potency. Activity calls are given as the source filed them. Calls follow the shape of the full dose curve.
# Assay: p53 small molecule agonists, cell-based qHTS assay with human liver microsomes (AID 1963577)
# Details: HCT-116 p53RE-bla with human liver microsomes, ratio, 16 h; series mostly up to 66 µM
# Text: National Center for Advancing Translational Sciences [NCATS]
# Division of Preclinical Innovation [DPI]
# U.S. Environmental Protection Agency [EPA]
# National Institutes of Environmental Health Sciences [NIEHS]
# National Toxicology Program [NTP]
# U.S. Food and Drug Administration [FDA]
# p53, a tumor suppressor protein, is activated following cellular insult, including DNA damage and other cellular stresses. The activation of p53 regulates cell fate by inducing DNA repair, cell cycle arrest, apoptosis, or cellular senescence. The activation of p53, therefore, is a good indicator of DNA damage and other cellular stresses. […] The activation of the reporter gene under culture conditions can be detected by fluorescence intensity.
# Tox21 Assay Protocol Summary:
# The p53RE-bla cells were dispensed at 4,000cells/3ul/well in 1536-well black-clear bottom plates. After the assay plates were incubated at 37 C, 5% CO2 incubator for 5 hours, 23 nL of compounds dissolved in DMSO, positive controls or DMSO only was transferred to the assay plate. Following compound addition, 3 uL of human liver microsomes (XenoTech, Kansas City, KS) at final concentration of 0.5 mg/mL and 1uL of Beta-Nicotinamide adenine dinucleotide 2-phosphate (NADPH) at final concentration of 0.5 mg/mL were transferred to the assay plate. The plates were incubated at 37 C for 16 hours. 1 uL of LiveBLAzer detection mixture was added to each well and the plates were incubated at room temperature in the dark for 2 h.
# Potency is read from the fitted curve at half-maximal effect.
row,Structure (SMILES),Potency
1,O=C(O)CCc1ccccc1,inactive
2,CCn1cc(C(=O)O)c(=O)c2cnc(N3CCNCC3)nc21,inactive
3,CCCCCCCCCCCCCCCCC,inactive
4,Oc1ccc(C(c2ccc(O)cc2)C(Cl)(Cl)Cl)cc1,inactive
5,CC(C)(C)c1ccc(CCC=O)cc1,inactive
6,CCC(C)NC(N)=O (stereo not given),inactive
7,CCOCCOC(=O)/C=C/c1ccc(OC)cc1,inactive
8,CCOCCOCC,inactive
9,O=S(=O)(O)c1cccc2ccccc12,inactive
10,COc1ccc(Br)c(C)c1,inactive
11,CCOc1ncc(F)c(=O)[nH]1,inactive
12,CC(C)(C)NCCO,inactive
13,CCN(CC)C(=O)C1CN2CCc3cc(OC)c(OC)cc3C2CC1OC(C)=O (stereo not given),inactive
14,CC(C)(C)c1cc(C(C)(C)C)c(O)c(C(C)(C)C)c1,inactive
15,CN(C)c1ccc2nc3ccc(=[N+](C)C)cc-3sc2c1,inactive
16,CN(C)c1ccc(C(=N)c2ccc(N(C)C)cc2)cc1,inactive
17,CC/C=C\CCOC(=O)CC,inactive
18,O=C(Cn1ccnc1[N+](=O)[O-])NCc1ccccc1,inactive
19,CCN(Cc1cccc(S(=O)(=O)O)c1)c1ccccc1,inactive
20,C=C(C)C(=O)OCCOP(=O)(O)O,inactive

row,Structure (SMILES),Potency
1,Nc1ccccc1N,inactive
2,Nc1cc(=O)[nH]c(N)n1,inactive
3,[Cl][Nd]([Cl])[Cl],inactive
4,C=CCOCC(CC)(CO)COCC=C,inactive
5,C=CCn1cc[n+](C)c1,inactive
6,CCCSc1ccc2nc(NC(=O)OC)[nH]c2c1,inactive
7,COc1nc(C)nc(NC(=O)NS(=O)(=O)c2ccccc2OCCCl)n1,inactive
8,Cc1ncc(CSSCc2cnc(C)c(O)c2CO)c(CO)c1O,inactive
9,CCOC(=O)CN,inactive
10,CCCC1O[C@@H]2C[C@H]3[C@@H]4CCC5=CC(=O)C=C[C@]5(C)[C@H]4[C@@H](O)C[C@]3(C)[C@]2(C(=O)CO)O1 (stereo not given in full),inactive
11,CC(C)[C@H]1CC[C@@H](C)CC1=O,inactive
12,COCCCC/C(=N\OCCN)c1ccc(C(F)(F)F)cc1,inactive
13,CCOc1ccccc1OCC,inactive
14,Nc1nc(N)c2nc(-c3ccccc3)c(N)nc2n1,18.2 µM (active)
15,CC(C)(CCC(=O)O)C(=O)O,inactive
16,CNCCS(=O)(=O)O,inactive
17,C=C(C)C(=O)OC(C)C,inactive
18,CCCCCCCCS,inactive
19,CC(=O)c1ccc2c(c1)CCCC2,inactive
20,IC(I)I,inactive
